# Data as given in PubChem BioAssay (NCATS).
# Inconclusive results are not listed. Unmarked numbers belong to inactive results. Activity calls are given as the source filed them. Calls follow the shape of the dose curve; as a rule, active = well fitted inhibition curve with a large enough effect; inconclusive = small, poorly fitted or top-dose-only effect; inactive = no such curve, though single readings can be large or run the other way. Residues, ends and D or L forms follow the SMILES beside them. *: point of attachment. Cbz = O=C(OCc1ccccc1)*
# Experiment: HTS Assay for Allosteric Antagonists of the Human D2 Dopamine Receptor: Hit Validation in HTRF (AID 624455);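 also: stable D1 dopamine receptor cell line scored for blocking the D1 response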
# Conditions: Cells stably expressing D1 dopamine receptor, inhibition mode; series mostly up to 46.1 µM; activity, negative = inhibition: at the top concentration
# Text: Dopamine receptors (DARs) are involved in the etiology and/or therapy of a number of neuropsychiatric and endocrine disorders. For instance, all receptor-based antiparkinsonian drugs work via stimulating the D2 DAR subtype whereas all FDA-approved antipsychotic agents are antagonists of this receptor. […] There are three different types of allosteric modulators that we are seeking, two of which will stimulate or augment receptor signaling, allosteric agonists and potentiators, while the third, allosteric antagonists, will attenuate receptor signaling. The present primary screening assay measures compound antagonism after an EC80 addition of dopamine by tracking calcium flux in a […], inducible Hek293 Trex D2 cell line. This assay measures activity of the hits in the D1 HTRF assay.
# NIH Chemical Genomics Center [NCGC]
# NIH Molecular Libraries Probe Centers Network [MLPCN]
# Assay Submitter (PI): David Sibley
# Cells stably expressing the D1 dopamine receptor will be run in an HTRF assay and compounds will be examined for the ability to inhibit the D1 mediated response.
# % is scaled to controls: 0 for no effect and ±100 for the full control effect; potency is read from the fitted curve at half-maximal effect.
Compound,"activity, negative = inhibition [%]",Potency
Fc1ccc(CN(C2=NCCN2)c2c(Cl)cccc2Cl)cc1,3.35,–
CN1CC(O)C(O)C(O)C1CO (stereo not given),0.684,–
COc1ccc(-c2cc3ncc(C)n3c(Nc3ncccc3C(N)=O)n2)cc1OC,-2.46,–
Cc1ccc2c(c1)C(N1CCN(C)CC1)=Nc1cccnc1N2,12.2,–
COc1ccc2c(c1)c(CC(=O)O)c(C)n2Cc1ccc(Cl)cc1,3.88,–
N=C(N)SCCc1cnc[nH]1,0.979,–
CC(N)(C(=O)O)c1ccc(C(=O)O)cc1 (stereo not given),2.18,–
CC(=O)/C(C)=N/O,-3.3,–
NC(N)=[N+]1CCc2ccccc2C1,-0.26,–
COc1ccc(CCn2nnnc2C2(c3ccc(C)cc3)CC2)cc1,-0.342,–
N=C(N)c1ccc(N)cc1,-13.7,–
CCCCCCC/C=C\CCCCCCCCC(=O)O,-3.93,–
O=C(O)c1cccnc1C(=O)O,-0.307,–
CN(C)S(=O)(=O)c1ccc2c(c1)/C(=C/c1cc3c([nH]1)CCCC3)C(=O)N2,8.27,–
O=c1[nH]c2ccccc2c2ccccc12,-4.48,–
Cc1cc2c(cc1Cl)N(C(=O)Nc1ccnc3ccccc13)CC2,3.76,–
CC(=O)NCCc1c[nH]c2ccc(O)cc12,8.06,–
CNC(=O)c1cc2c(cn1)[nH]c1ccccc12,-0.436,–
COC(=O)[C@H](NC(=O)c1cc(-c2ccccc2)nc2ccccc12)c1ccccc1,6.68,–
CC(C)[C@H](NC(=O)OCc1ccccc1)C(=O)N[C@H](C=O)Cc1ccccc1 (Cbz-Val-Phe-aldehyde),8.37,–

Compound,"activity, negative = inhibition [%]",Potency
NC(N)=N[C@@H](CCC(=O)O)C(=O)O,-7.71,–
Nc1ccc(CCNc2ncnc3c2ncn3C2OC(CO)C(O)C2O)cc1 (stereo not given),6.71,–
CCCn1c(=O)c(C)cn2nc(N)nc12,-4.01,–
CCSC(=N)N,31.9,–
C[C@H]1CC2C3CCC4=CC(=O)C=C[C@]4(C)[C@@]3(Cl)[C@@H](O)C[C@]2(C)[C@@]1(O)C(=O)CO (stereo not given in full),-1.73,–
COc1ccccc1N1CCN(CCN(C(=O)c2ccc(F)cc2)c2ccccn2)CC1,-0.979,–
C[C@@H](NCCc1ccc(O)cc1)[C@@H](O)c1ccc(O)cc1,-3.17,–
CN1Cc2sccc2C(c2ccc(O)c(O)c2)C1 (stereo not given),–,16.4 nM (active)
O=c1cc(-c2ccccc2)[nH]c2nc(Cl)ccc12,-4.97,–
C=CC[C@H](N)C(=O)O,-1.24,–
O=C(O)C1CCCNC1 (stereo not given),1.91,–
NCC(O)C1CCCCCCC1 (stereo not given),-9.05,–
N[C@@H](Cc1ccc(O)c(I)c1)C(=O)O,-2.15,–
Cc1ccc([N+](=O)[O-])cc1S(=O)(=O)N(C)C,-3.79,–
C/C(=C\c1ccc(C(=O)O)cc1)c1ccc2c(c1)C(C)(C)CCC2(C)C,-9.07,–
Brc1c(Br)c(Br)c2[nH]cnc2c1Br,-2.13,–
N=C(N)c1ccc(OCCCCCOc2ccc(C(=N)N)cc2)cc1 (tested in a mixture with another compound),5.77,–
CC#CCOC(=O)c1c(C)nc2sc3c(c2c1N)CCC(O)C3 (stereo not given),-2.02,–
CC1CNCCN1S(=O)(=O)c1cccc2cnccc12 (stereo not given),-4.36,–
CCCCCCCCCC(=O)NC(CN1CCOCC1)[C@H](O)c1ccccc1 (stereo not given in full),35.1,–
